Screening data from PubChem BioAssay.
NPC1 promoter act – activators of NPC1 promoter. actives 2.4% (n = 320,000). Potency, µM (doses to about 9.22 µM), without a hit: at the highest dose activation, hits mostly activators. Huh7 NPC1 promoter luciferase reporter, 24 h; also: % of control where 0% means no effect; nearly all actives have a fitted effect of over 60% in size
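Luciferase expression driven by the NPC1 promoter was measured in stably transfected Huh7 cells after a 24 h compound incubation, using a luciferase reagent and a luminescence read.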
ELG1 genotoxic – induces genotoxicity in HEK293T cells with luciferase-tagged ELG1; Potency, µM (titrated, usually from 46 µM), without a hit: at the top dose activity change, positive = activation, actives largely listed as activators; AID 504466; actives 1.3% (n = 330,000); HEK293T ELG1-luciferase reporter, luminescence, 16 h; also: % of control where 0% means no effect; nearly all actives have a fitted effect of over 60% in size
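Genotoxic stress is detected as increased luminescence from luciferase-tagged ELG1 in HEK293T cells, measured with ONE-Glo after a 16 hr treatment at 37 °C.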
SMN2 splice up – increases expression of the SMN2 splice variant. HEK293 SMN2-luciferase splicing reporter, luminescence, 30-36 h. Potency, µM (highest dose often 46.1 µM), for inactives: top-dose activity change, positive = activation, hits mostly activators. actives 2.8% (n = 210,000). AID 1458; also: % of control where 0% means no effect; nearly all actives have a fitted effect of over 55% in size
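HEK293 cells carry an SMN2 […]–luciferase reporter in which exon 7 inclusion puts luciferase in frame. Cells were plated 10-12 h before compound addition, then incubated 30-36 h at 37C. ONE-Glo luminescence was read; sodium butyrate at 4.5 mM final served as control.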
Luc counter – Kinase-Glo luciferase inhibition (counter-screen). Q27757. Kinase-Glo luciferase, ATP luminescence, 8 min. Potency, µM (series often up to 38.3 µM), for inactives: at the highest dose activity change, negative = inhibition, actives largely listed as inhibitors. actives 0.28% (n = 200,000); also: % is scaled to controls: 0 for no effect and ±100 for the full control effect; nearly all actives have a fitted effect of over 60% in size
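Light output from Kinase-Glo luciferase with luciferin and 10 uM ATP in 50 mM imidazole pH 7.2, KCl, MgCl2, Tween 20, BSA; compound pin-delivered, 8-min ambient incubation, then luminescence read.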
FLuc counter – counter-screen for miR-21 project: firefly luciferase inhibitors or activators | P08659 | purified FLuc, Km substrates, luminescence inhibition | Potency, µM (top dose mostly 57.5 µM), for the others: at the top dose activity change, negative = inhibition, most hits filed as inhibitors | actives 6.9% (n = 360,000);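 also: plate controls were vehicle for no effect and reference inhibitor for full effect; nearly all actives have a fitted effect of over 55% in size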
Target sequence (P08659 whole entry, looked up): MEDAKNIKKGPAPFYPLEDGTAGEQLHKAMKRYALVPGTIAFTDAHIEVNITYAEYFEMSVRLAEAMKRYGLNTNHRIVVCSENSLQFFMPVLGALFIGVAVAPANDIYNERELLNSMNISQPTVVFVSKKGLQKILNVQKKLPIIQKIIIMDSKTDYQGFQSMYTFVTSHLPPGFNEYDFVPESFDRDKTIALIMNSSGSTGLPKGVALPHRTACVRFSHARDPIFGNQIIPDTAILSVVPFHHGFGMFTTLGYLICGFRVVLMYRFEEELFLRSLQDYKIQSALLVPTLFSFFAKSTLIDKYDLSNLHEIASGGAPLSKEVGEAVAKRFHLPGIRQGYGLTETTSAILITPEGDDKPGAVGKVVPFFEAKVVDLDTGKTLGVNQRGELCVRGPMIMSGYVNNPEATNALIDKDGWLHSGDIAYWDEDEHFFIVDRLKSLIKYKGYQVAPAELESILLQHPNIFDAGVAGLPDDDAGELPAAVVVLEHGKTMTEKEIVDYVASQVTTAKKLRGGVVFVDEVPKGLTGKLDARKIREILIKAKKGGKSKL
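Biochemical qHTS of compounds, final roughly 60 µM downward over six points, against 10 nM purified firefly luciferase using Km concentrations of substrates (10 uM D-luciferin, 10 uM ATP) in Tris acetate pH 7.5 buffer; luminescence output.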
Rab9 promoter act – activates the Rab9 promoter; Huh7 Rab9 promoter-luciferase reporter, luminescence, 24 h; Potency, µM (top dose mostly 9.22 µM), for the others: at the top dose activation, negative = inhibition, hits mostly activators; actives 2.8% (n = 320,000); also: % of control where 0% means no effect; nearly all actives have a fitted effect of over 60% in size
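Huh7 cells stably carrying a Rab9 promoter-luciferase reporter, 1500 cells per well in OP-MEM I with 10% FBS, treated with compound 24 hours at 37C. Luciferase activity read by luminescence after 10 minutes with Amplite reagent.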
Numbers without * were called inactive; ? = inconclusive; · = no result shown; [ ] = dose if it differs, or a comment. Shown are actives, neighbours in structure and some others; about 7.5% of the full set was active somewhere. Calls follow the shape of the dose curve; as a rule, active = well fitted curve in the direction sought with a large enough effect; inconclusive = small, poorly fitted or top-dose-only effect, or another doubt; inactive = no such curve, though single readings can be large; an effect the other way counts as inactive or inconclusive. Potency is read from the fitted curve at half-maximal effect.

SMILES	NPC1 promoter act	ELG1 genotoxic	SMN2 splice up	Luc counter	FLuc counter	Rab9 promoter act
CC(C)C(=O)CP(=O)(O)O	·	·	-5.0%[9.22 µM]	-2.1%[7.66 µM]	·	·
COc1ccc(-n2nc(C(=O)NCC(=O)N3CCC4(CC3)OCCO4)c3ccccc3c2=O)cc1OC	20.3%	9.5%	·	·	3.01µM*	?
O=C(c1cc(-c2cccc(Cl)c2)on1)N1CCOCC1	2.82µM*	23.1µM*	·	·	13.5µM*	3.16µM*
O=C(Nc1ccccc1)c1cccn(Cc2ccccc2)c1=O	16.0%	?	-45.6%	0.8%	23.9µM*	3.98µM*
Cc1ccc(Cn2cccc(C(=O)Nc3ccc4c(c3)OCCO4)c2=O)cc1	·	·	·	·	8.49µM*	·
O=C(O)c1cccc([As]=[As]c2cccc(C(=O)O)c2)c1 (stereo unspecified)	·	·	-10.7%[9.22 µM]	-1.3%[7.66 µM]	·	·
Clc1ccccc1Nc1ncnc(-n2cccc2)n1	2.82µM*	?	?	-4.0%	7.57µM*	3.55µM*
COc1ccc(-c2nc3ccccc3c(=O)n2-c2nccs2)cc1	0.7%	-0.5%	0.9%	-4.7%	23.9µM*	8.7%
O=C(N/N=C/c1c(O)n(-c2ccccc2)c(=S)[nH]c1=O)c1ccccc1	-0.2%	5.9%	·	·	?	2.0%
CCC(C)/C=C(C)/C=C/C1=CC2=C(Cl)C(=O)C(C)(OC(C)=O)C(=O)C2=CO1 (stereo unspecified)	-1.2%	3.5%	·	·	21.3µM*	14.8%
COc1cc2cc(c1Cl)N(C)C(=O)C[C@H](OC(=O)C(C)C)[C@]1(C)O[C@@H]1[C@@H](C)[C@H]1C[C@](O)(NC(=O)O1)[C@@H](OC)/C=C\C=C(\C)C2	·	·	-22.8%[9.22 µM]	-0.4%[7.66 µM]	·	·
O=c1c2ccccc2nc(-c2ccccc2)n1-c1ccccc1	-3.1%	-7.7%	·	·	7.0%	-1.0%
CSc1ccc2c(c1)c(CCN)c(C)n2Cc1ccccc1Cl	·	·	2.2%[9.22 µM]	-0.1%[7.66 µM]	·	·
Cc1cc(C=C2C(=O)NC(=S)NC2=O)c(C)n1C1CCCC1	-0.5%	20.6µM*	6.8%	?	1.51µM*	-0.2%
O=C(N/N=C/c1c(O)n(C2CC2)c(=S)[nH]c1=O)c1ccccc1O	?	11.0%	?	-5.1%	15.1µM*	?
Cc1c(OC(=O)N(C)C)ccc2c1O/C(=C\c1ccco1)C2=O	?	13.4%	·	·	0.477µM*	3.98µM*
O=C(Oc1ccccc1)c1cc2ccccc2o1	0.0%	1.4%	1.1%	-3.9%	9.53µM*	0.1%
C[C@H](CC(C#N)(c1ccccc1)c1ccccc1)N1CCCCC1	·	·	-16.2%[9.22 µM]	-2.4%[7.66 µM]	·	·
C[C@]12CC[C@@H]3[C@H](CCC4=CC(=O)CC[C@]43C)[C@]1(O)CC[C@@]2(O)C(=O)CO	·	·	2.9%[9.22 µM]	-5.2%[7.66 µM]	·	·
CN(C)C(Cc1ccccc1)C(=O)c1c[nH]c2ccccc12 (stereo unspecified)	-1.1%	0.4%	·	·	23.9µM*	0.9%
C[n+]1c2ccccc2nc2ccc(NCCO)cc21	2.4%	-18.0%	·	·	19µM*	-5.0%[1.84 µM]
N[C@H](Cc1ccc2oc3cc(=O)c4ccccc4c-3nc2c1)C(=O)O	·	·	1.2%[9.22 µM]	-4.1%[7.66 µM]	·	·
O=C(Nc1nc2ccccc2s1)c1cccn(Cc2ccccc2)c1=O	·	·	·	·	0.757µM*	·
CN1C(=O)/C(=C/c2ccc(Cl)s2)C(=O)NC1=S	0.2%	16.6%	·	·	?	6.3%
CCc1ccc(NC(=O)c2cccn(Cc3cccc([N+](=O)[O-])c3)c2=O)cc1	·	·	·	·	9.53µM*	·
SMILES	NPC1 promoter act	ELG1 genotoxic	SMN2 splice up	Luc counter	FLuc counter	Rab9 promoter act
O=C1NC(=O)C(=Cc2ccc(-c3ccc(S(=O)(=O)N4CCOCC4)cc3)o2)C(=O)N1	-1.5%	10.5%	·	·	?	1.5%
Cc1ccccc1-n1c(O)c(/C=N/NC(=O)c2ccccc2O)c(=O)[nH]c1=S	17.3%	17.0%	·	·	10.7µM*	22.6%
Cc1ccsc1/C=C1\C(=O)NC(=S)N(C)C1=O	-0.5%	?	·	·	15.1µM*	-5.1%
O=C(NCP(=O)(O)O)c1cccnc1	·	·	-2.8%[9.22 µM]	-4.0%[7.66 µM]	·	·
O=C(Oc1ccc(S(=O)(=O)F)cc1F)c1ccccc1Cl	·	·	-6.8%[9.22 µM]	-1.1%[7.66 µM]	·	·
Cc1cc(C=C2C(=O)NC(=O)NC2=O)c(C)n1-c1cccnc1	2.1%	3.4%	·	·	?	0.1%
CNC(=O)Oc1cccc(-c2cn3cc(Cl)ccc3n2)c1	3.16µM*	?	?	10µM*	2.69µM*	3.55µM*
O=C(CSCc1ccccc1)Nc1ccc2c(c1)OCO2	?	?	11.1%	0.3%	15.1µM*	3.16µM*
Cc1cccc(N=Nc2ccc(N(C)C)cc2)c1	0.631µM*	4.61µM*	·	·	0.675µM*	1.26µM*
O=C(Nc1ccc2c(c1)OCO2)c1cccn(Cc2cccc(F)c2)c1=O	·	·	·	·	26.9µM*	·
O=C(Nc1ccon1)c1cccn(Cc2ccccc2)c1=O	·	·	·	·	-1.7%	·
COc1cccc(-n2nc(C(=O)N3CCC4(CC3)OCCO4)c3ccccc3c2=O)c1	0.3%	-5.6%	12.5%	5.9%	-1.4%	-2.5%
CCOc1cc(C=C2C(=O)NC(=O)NC2=O)ccc1OCC(=O)N1CCOCC1	-1.7%	0.7%	-1.6%	-0.7%	0.2%	-1.9%
CCC1(CCSC(=N)N)C(=O)NC(=O)NC1=O	·	·	0.9%[9.22 µM]	-6.0%[7.66 µM]	·	·
Cc1ccc2nc(NC(=O)c3cccn(Cc4ccc(Cl)cc4)c3=O)sc2c1	·	·	·	·	-0.3%	·
CC[C@H]1CN2CCc3cc(OC)c(OC)cc3[C@H]2C[C@@H]1C[C@H]1NCCc2c1[nH]c1ccc(O)cc21	·	·	-89.3%[9.22 µM]	-2.6%[7.66 µM]	·	·
O=C(O)[C@H]1[O][Sb][O][C@@H](C(=O)O)C1O (stereo partly specified)	·	·	-5.2%[9.22 µM]	-10.0%[7.66 µM]	·	·
CCCOC(=O)c1ccc(OC(=O)c2ccco2)cc1	0.3%	2.0%	4.1%	-6.8%	?	-0.8%
Cc1cc(C=C2C(=O)N(C)C(=S)N(C)C2=O)c(C)n1C1CCCCC1	-5.7%	-1.5%	-19.8%	-4.1%	3.38µM*	3.3%
O=C(Oc1ccc(Cl)c2ccccc12)N1CCCCC1	11.8%	?	1.9%	16.0%	16.9µM*	5.1%
Cc1cc(N2CCCCC2)ccc1C=C1C(=O)N(C)C(=S)N(C)C1=O	-5.2%	2.2%	-53.6%	-8.8%	?	-5.1%
NC(N)=NCCN=C(N)N	·	·	-1.9%[9.22 µM]	-1.4%[7.66 µM]	·	·
